Laboratory results as given in PubChem BioAssay (NCI).
This is part of a sample that, as a whole, favours compounds with a hit. Of some 79,000 tested, about 15% had one in any assay. Active and inactive are the calls of the source. Cut-off read from the data, not from the text of the source: active = growth inhibition above about 70%; inactive = the rest.

Key:
[1] = NCI Yeast Anticancer Drug Screen. Data for the wt1 strain (AID 149);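 note: 0% = growth of vehicle-treated wt1 cultures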; conditions: S. cerevisiae wt1 strain (SPY 50644) growth inhibition, hits give high values
Summary of the method: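 Yeast wt1 strain exposed to compounds; growth inhibition measured relative to vehicle-treated controls.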

[2] = NCI Yeast Anticancer Drug Screen. Data for the rad50EPP+ strain (AID 151);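 note: 0% = growth of vehicle-treated control cultures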; conditions: S. cerevisiae rad50 mutant strain, hits give high values
Summary of the method: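 Yeast strain carrying rad50 alteration (rad50EPP+) exposed to compounds; growth inhibition measured relative to vehicle-treated controls.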

[3] = NCI Yeast Anticancer Drug Screen. Data for the mgt1 strain (AID 153); conditions: S. cerevisiae mgt1 mutant growth inhibition, hits give high values
Summary of the method: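 Yeast mgt1 strain (DNA repair/cell-cycle alteration panel) exposed to compounds; growth inhibition measured relative to vehicle-treated controls.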

[4] = NCI Yeast Anticancer Drug Screen. Data for the rad50 strain (AID 155);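 note: 0% = growth of vehicle-only cultures of the same strain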; conditions: S. cerevisiae rad50 strain growth inhibition, hits give high values
Summary of the method: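 Yeast carrying a defined DNA repair defect were exposed to test compounds, and growth was compared with vehicle-treated controls to give percent inhibition.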

[5] = NCI Yeast Anticancer Drug Screen. Data for the mec2-1 strain (AID 157); conditions: S. cerevisiae mec2-1 strain, hits give high values
Summary of the method: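 mec2-1 yeast strain, carrying an alteration in DNA damage repair or cell cycle control, was exposed to compounds; growth inhibition was measured relative to vehicle-treated controls.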

[6] = NCI Yeast Anticancer Drug Screen. Data for the sgs1 mgt1 strain (AID 161);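 note: 0% = growth of cultures given vehicle only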; conditions: S. cerevisiae sgs1 mgt1 strain, hits give high values
Summary of the method: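 This yeast growth screen uses a strain with defined DNA-repair lesions; compound-treated growth is compared with vehicle-treated growth.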

[7] = NCI Yeast Anticancer Drug Screen. Data for the CLN2oe strain (AID 163);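 note: 0% = growth of vehicle-only control cultures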; conditions: S. cerevisiae CLN2oe strain, hits give high values
Summary of the method: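 Yeast cells carrying a defined cell-cycle control alteration were exposed to test compounds. Growth inhibition was scored against vehicle-treated control cultures.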

[8] = NCI Yeast Anticancer Drug Screen. Data for the cln2 rad14 strain (AID 165);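 note: 0% = growth equal to vehicle treated cultures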; conditions: S. cerevisiae cln2 rad14 strain, hits give high values
Summary of the method: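 Yeast carrying cln2 and rad14 alterations (cell cycle control and DNA damage repair) were exposed to compounds. Growth inhibition was measured against vehicle-treated controls.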

[9] = NCI Yeast Anticancer Drug Screen. Data for the bub3 strain (AID 167); conditions: S. cerevisiae bub3 mutant strain, hits give high values
Summary of the method: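 Compounds were applied to a genetically altered yeast strain carrying a cell-cycle control defect. Growth inhibition was scored against vehicle-treated controls.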

[10] = NCI Yeast Anticancer Drug Screen. Data for the wt2 strain (AID 169);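 note: 0% = growth of vehicle-treated yeast cultures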; conditions: S. cerevisiae wt2 strain growth inhibition, hits give high values
Summary of the method: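 Yeast cells were exposed to test compounds, and growth inhibition was measured relative to vehicle-treated controls.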

[11] = NCI Yeast Anticancer Drug Screen. Data for the mlh1 strain (AID 171);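 note: 0% = growth of vehicle-treated control cultures of the same strain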; conditions: S. cerevisiae mlh1 strain growth inhibition, hits give high values
Summary of the method: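 Yeast carrying a defined genetic alteration in DNA damage repair or cell cycle control were exposed to test compounds. Growth inhibition was measured relative to vehicle-treated controls.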

[12] = NCI Yeast Anticancer Drug Screen. Data for the sgs1 strain (AID 173);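 note: 0% = growth of vehicle-only control cultures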; conditions: S. cerevisiae sgs1 mutant, hits give high values
Summary of the method: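 Yeast mutant strains carrying defined defects in DNA damage repair or cell cycle control were exposed to test compounds. Growth inhibition was scored against vehicle-treated controls.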

[13] = NCI Yeast Anticancer Drug Screen. Data for the mlh1 rad18 strain (AID 175); conditions: S. cerevisiae mlh1 rad18 strain growth inhibition, hits give high values
Summary of the method: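 Growth inhibition of the yeast strain was measured after compound exposure and expressed relative to vehicle-treated controls. The strain carries defined defects in DNA damage repair.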

[14] = NCI Yeast Anticancer Drug Screen. Data for the rad14 strain (AID 159);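 note: 0% = growth of vehicle-treated control cultures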; conditions: S. cerevisiae rad14 strain growth inhibition, hits give high values
Summary of the method: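 Yeast cells carrying a defined DNA-repair defect were exposed to compounds, and growth inhibition was calculated relative to vehicle-treated control cultures.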

[15] = NCI Yeast Anticancer Drug Screen. Data for the rad18 strain (AID 177); conditions: S. cerevisiae rad18 mutant growth inhibition, hits give high values
Summary of the method: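 Yeast carrying a defined DNA damage repair alteration were exposed to compounds. Growth inhibition was expressed relative to vehicle-treated controls.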

[16] = at 5.0 µM (retest, dose inferred, filed as 0.5)
[17] = at 50.0 µM (retest, dose inferred, filed as 5.0)

Measured: growth inhibition

O=C(O)/C=C\C(=O)NNc1ccc(Br)cc1
active: [1]; at 3.7 µM 97% | [1]; at 11.0 µM 99% | [1]; at 33.0 µM 99% | [1]; at 100.0 µM 99% | [2]; at 3.7 µM 78% | [2]; at 11.0 µM 98% | [2]; at 33.0 µM 99% | [2]; at 100.0 µM 99% | [3]; at 11.0 µM 99% | [3]; at 33.0 µM 99% | [3]; at 100.0 µM 98% | [4]; at 11.0 µM 99% | [4]; at 33.0 µM 98% | [4]; [17] 97% | [4]; at 50.0 µM 98.3% | [4]; at 100.0 µM 99% | [5]; at 3.7 µM 90% | [5]; [16] 76% | [5]; at 11.0 µM 99% | [5]; at 33.0 µM 99% | [5]; [17] 99% | [5]; at 50.0 µM 98.2% | [5]; at 100.0 µM 99% | [6]; [17] 98% | [6]; at 50.0 µM 98.5% | [7]; at 3.7 µM 96% | [7]; at 11.0 µM 99% | [7]; at 33.0 µM 99% | [7]; at 100.0 µM 99% | [8]; [17] 97% | [8]; at 50.0 µM 97.3% | [9]; at 11.0 µM 99% | [9]; at 33.0 µM 99% | [9]; [17] 97% | [9]; at 50.0 µM 98.5% | [9]; at 100.0 µM 99% | [10]; at 3.7 µM 99% | [10]; at 11.0 µM 99% | [10]; at 33.0 µM 99% | [10]; at 100.0 µM 99% | [11]; at 3.7 µM 77% | [11]; at 11.0 µM 98% | [11]; at 33.0 µM 98% | [11]; at 100.0 µM 99% | [12]; at 11.0 µM 99% | [12]; at 33.0 µM 99% | [12]; at 100.0 µM 99% | [13]; [17] 98% | [13]; at 50.0 µM 98.3%
inactive: [1]; at 1.2 µM 2% | [2]; at 1.2 µM 14% | [3]; at 1.2 µM -1% | [3]; at 3.7 µM 32% | [4]; at 1.2 µM 8% | [4]; at 3.7 µM 53% | [4]; [16] 10% | [5]; at 1.2 µM 1% | [6]; [16] 31% | [7]; at 1.2 µM -6% | [8]; [16] 15% | [9]; at 1.2 µM 10% | [9]; at 3.7 µM 60% | [9]; [16] 3% | [10]; at 1.2 µM 13% | [11]; at 1.2 µM -2% | [12]; at 1.2 µM 4% | [12]; at 3.7 µM 66% | [13]; [16] 27%

C=Cc1c(C)c(O)cc2c1-c1ccc(O)c(C)c1CC2
inactive: [1]; at 1.2 µM -8% | [1]; at 3.7 µM -4% | [1]; at 11.0 µM -11% | [2]; at 1.2 µM 1% | [2]; at 3.7 µM 24% | [2]; at 11.0 µM 16% | [2]; at 33.0 µM 40% | [3]; at 1.2 µM -18% | [3]; at 3.7 µM -1% | [3]; at 11.0 µM -3% | [5]; at 1.2 µM -19% | [5]; at 3.7 µM -8% | [5]; [16] 22% | [5]; at 11.0 µM -7% | [5]; at 50.0 µM -52.2% | [14]; at 1.2 µM -21% | [14]; at 3.7 µM -21% | [14]; at 11.0 µM -19% | [6]; [16] 55% | [6]; at 50.0 µM -18.5% | [7]; at 1.2 µM 10% | [7]; at 3.7 µM 5% | [7]; at 11.0 µM 26% | [8]; [16] 12% | [8]; [17] 59% | [8]; at 50.0 µM 10.6% | [9]; at 1.2 µM -9% | [9]; at 3.7 µM -11% | [9]; [16] 28% | [9]; at 11.0 µM 5% | [9]; at 50.0 µM -43.2% | [10]; at 1.2 µM -63% | [10]; at 3.7 µM -43% | [10]; at 11.0 µM 37% | [10]; at 33.0 µM 46% | [11]; at 1.2 µM 12% | [11]; at 3.7 µM -8% | [11]; at 11.0 µM 3% | [12]; at 1.2 µM -7% | [12]; at 3.7 µM 16% | [12]; at 11.0 µM 36% | [13]; [16] 69% | [15]; at 1.2 µM -25% | [15]; at 3.7 µM -7% | [15]; at 11.0 µM 4%
active: [1]; at 33.0 µM 98% | [1]; at 100.0 µM 98% | [2]; at 100.0 µM 98% | [3]; at 33.0 µM 98% | [3]; at 100.0 µM 99% | [5]; at 33.0 µM 98% | [5]; [17] 97% | [5]; at 100.0 µM 98% | [14]; at 33.0 µM 97% | [14]; at 100.0 µM 98% | [6]; [17] 93% | [7]; at 33.0 µM 98% | [7]; at 100.0 µM 99% | [9]; at 33.0 µM 98% | [9]; [17] 97% | [9]; at 100.0 µM 99% | [10]; at 100.0 µM 88% | [11]; at 33.0 µM 98% | [11]; at 100.0 µM 99% | [12]; at 33.0 µM 98% | [12]; at 100.0 µM 99% | [13]; [17] 87% | [13]; at 50.0 µM 89.3% | [15]; at 33.0 µM 98% | [15]; at 100.0 µM 99%

CC[C@]1(O)C[C@H]2CN(CCc3c([nH]c4ccccc34)[C@@](C(=O)OC)(c3cc4c(cc3OC)N(C)[C@H]3[C@@](O)(C(=O)OC)[C@H](OC(C)=O)[C@]5(CC)C=CCN6CC[C@]43[C@@H]65)C2)C1
inactive: [1]; at 1.2 µM 1% | [1]; at 3.7 µM -1% | [1]; at 11.0 µM -2% | [1]; at 33.0 µM -1% | [1]; at 100.0 µM -19% | [2]; at 1.2 µM -2% | [2]; at 3.7 µM -3% | [2]; at 11.0 µM -2% | [2]; at 33.0 µM -1% | [2]; at 100.0 µM -6% | [3]; at 1.2 µM -2% | [3]; at 3.7 µM -3% | [3]; at 11.0 µM -1% | [3]; at 33.0 µM -2% | [3]; at 100.0 µM -6% | [4]; at 1.2 µM -2% | [4]; at 3.7 µM -3% | [4]; at 11.0 µM 2% | [4]; at 33.0 µM -4% | [4]; at 50.0 µM -4.25% | [4]; at 100.0 µM -5% | [5]; at 1.2 µM -2% | [5]; at 3.7 µM 0% | [5]; at 11.0 µM -2% | [5]; at 33.0 µM 1% | [5]; at 50.0 µM -3.3% | [5]; at 100.0 µM -7% | [14]; at 1.2 µM -2% | [14]; at 3.7 µM -4% | [14]; at 11.0 µM 0% | [14]; at 33.0 µM -2% | [14]; at 100.0 µM -3% | [6]; at 50.0 µM 1.35% | [7]; at 1.2 µM -2% | [7]; at 3.7 µM 3% | [7]; at 11.0 µM 1% | [7]; at 33.0 µM -11% | [7]; at 100.0 µM -6% | [8]; at 50.0 µM 24.4% | [9]; at 1.2 µM 1% | [9]; at 3.7 µM 1% | [9]; at 11.0 µM -1% | [9]; at 33.0 µM -7% | [9]; at 50.0 µM 14.3% | [9]; at 100.0 µM -7% | [10]; at 1.2 µM -1% | [10]; at 3.7 µM 0% | [10]; at 11.0 µM -3% | [10]; at 33.0 µM -3% | [10]; at 100.0 µM -4% | [11]; at 1.2 µM 0% | [11]; at 3.7 µM -1% | [11]; at 11.0 µM -1% | [11]; at 33.0 µM -1% | [11]; at 100.0 µM -4% | [12]; at 1.2 µM 0% | [12]; at 3.7 µM -2% | [12]; at 11.0 µM 1% | [12]; at 33.0 µM 1% | [12]; at 100.0 µM -3% | [13]; at 50.0 µM 30.6% | [15]; at 1.2 µM -2% | [15]; at 3.7 µM -3% | [15]; at 11.0 µM -5% | [15]; at 33.0 µM -6% | [15]; at 100.0 µM -7%
